Source: PubChem
A selection: hits, their analogues and other compounds. The true share with any hit is near 3%.
Wnt bcat act – Wnt/beta-catenin pathway activation. Wnt/beta-catenin reporter cell assay, activator, plate reader. activation, % at 9.35 µM. 300,000 tested, 1.2% active; in the data active = activation above about 30%, passing the limit was not always enough;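 also: 0% = neutral control wells and 100% = positive control wells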
PfHsp90 set2 – inhibits growth of yeast expressing Plasmodium falciparum Hsp90. inhibition, % at 9.4 µM. S. cerevisiae expressing PfHsp90, BacTiter-Glo ATP, 48 h; yeast lacking PDR1 and PDR3 efflux regulators. 310,000 tested, 0.32% active;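 active = every replicate shows inhibition above about 80%, whatever the replicate mean, limit read from the data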;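 also: 0% = DMSO neutral controls and 100% = 20 µM radicicol positive controls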
esBAF inh – SWI/SNF esBAF complex inhibition; mouse ES cells, Bmi1-luciferase knock-in reporter, 24 h; 100% = twice the neutral-well signal; reporter increase, % at 12.5 µM; 350,000 tested, 2% active; AID 602393; in the data active = activation above about 40%;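 also: 0% = median of the plate's neutral control wells and 100% = double that signal; a rise in the Bmi1 reporter signal indicates esBAF inhibition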
N-glyco inh – N-linked glycosylation inhibition. D54 ERlucT glycosylation luciferase reporter, 24 h; percent of 100 nM tunicamycin response. reporter increase, % at 12.5 µM. 360,000 tested, 0.23% active;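 active = mean luciferase reporter signal, scaled so untreated is 0 and the glycosylation-blocking control 100, at or above a set limit in every replicate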;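 also: luciferase carries N-glycosylation sites so blocking glycosylation raises the light; 0% = median of neutral control wells and 100% = median of 100 nM tunicamycin wells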
Vif imaging – HIV Vif inhibition. 340,000 tested, 0.35% active. inhibition, % at 7.49 µM. HEK293T cells, Vif self-association by quenched fluorescence, imaging, 24 h. AID 602346; in the data active = inhibition above about 50%, passing the limit was not always enough
MITF TRPM1 HTS – MITF TRPM1 promoter activation in melanoma cells. SK-MEL-5 TRPM1-promoter luciferase, 24 h; % of positive control, neutral wells = 0. activation, % at 12.5 µM. 300,000 tested, 0.75% active;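 active = mean activation of at least 80% with every replicate also reaching 80%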;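 also: 0% = neutral control wells and 100% = parthenolide positive control wells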
An asterisk follows results filed as active; ? = inconclusive; . = no result given.

SMILES	Wnt bcat act	PfHsp90 set2	esBAF inh	N-glyco inh	Vif imaging	MITF TRPM1 HTS
COc1cc(Cl)ccc1OCc1cc(C(=O)N2C[C@]3(C)C[C@H]2CC(C)(C)C3)no1	26	32	.	-1	.	125*
CC(Sc1nc2ccccc2[nH]1)C(=O)O (stereo unspecified)	0	-1	-3	4	-5	11
CCCOc1ccc(-c2csc3nc[nH]c(=O)c23)cc1	38*	14	?	1	-5	48
Cc1noc(C)c1S(=O)(=O)Nc1ccc2c(c1)C(=O)N([C@H](C)CO)C[C@@H](C)[C@@H](CN(C)Cc1ccc(C(F)(F)F)cc1)OCCCC[C@@H](C)O2	.	.	3	.	.	.
O=c1c2ccccc2nnn1CCc1ccccc1	43*	.	20	-9	-8	.
CCn1cc(C(=O)Nc2ccc(Oc3cccnc3)cc2)c2ccccc21	9	.	.	.	.	.
CO[C@H]1CN(C)C(=O)c2cc(NC(=O)Nc3cccc(F)c3)ccc2OC[C@H](C)NC[C@@H]1C	.	.	3	.	.	.
CC(C)Oc1cc(O)c2c(=O)c(-c3ccc(O)cc3)coc2c1	8	-17	2	-8	9	52
C[C@@H]1CN([C@@H](C)CO)C(=O)c2cc(NC(=O)c3ccncc3)ccc2O[C@@H](C)CCCCO[C@@H]1CN(C)C(=O)CCCN(C)C	.	.	0	.	.	.
Nc1c(-c2ccc(Cl)cc2)cnc2c(-c3ccccc3)cnn12	36*	2	25	-14	1	75
Cn1cc(-c2coc3c(C(=O)NCc4ccco4)cccc23)cn1	.	.	72*	5	-3	.
CCOc1ccc(C(=O)/C=C/c2ccccc2C(F)(F)F)cc1	-9	-9	21	4	1	4
O=c1[nH]cnc2cc(-c3ccccc3)sc12	.	-30	42*	-1	1	.
Fc1ccccc1Cn1c2[n+](c3ccc(C(F)(F)F)cc31)CCCCC2	0	3	6	3	3	1
CCCCOC(=O)c1ccc(NC(=O)c2cnccn2)cc1	.	-27	33	-1	-6	33
CCc1cccc(NC(=O)c2cnn(-c3ccccc3)c2C)c1	5	24	14	-10	-1	.
O=C(c1ccccc1)n1ccc(-c2cnc(-c3ccccc3)s2)n1	.	-12	.	-9	6	43
COc1ccc(Cl)cc1C(=O)O/N=C(\N)c1ccc(Cl)cc1	5	2	.	0	12	14
Cn1c(O)c(C=Nc2ccc(Br)cc2)sc1=O	60*	-4	.	-1	12	68
C[C@@H]1CN([C@H](C)CO)C(=O)c2cc(NC(=O)Nc3ccc4c(c3)OCO4)ccc2O[C@H]1CN(C)S(=O)(=O)c1cn(C)cn1	.	.	0	.	.	.
COCc1c(Br)c(C)nc(OCC(=O)N/N=C/c2cc(C)n(-c3ccc([N+](=O)[O-])cc3)c2C)c1C#N	-4	-10	.	-5	-4	7
COc1ccc(-c2cc3ccccc3oc2=O)cc1NC(=O)c1ccc([N+](=O)[O-])o1	.	.	42*	50*	-6	-55
CO[C@@H]1CN(C)C(=O)c2ccc(NS(=O)(=O)CC(F)(F)F)cc2OC[C@H](C)N(Cc2nccs2)C[C@@H]1C	.	.	-7	.	.	.
O=C1CCC[C@@H]2C[C@@]3(C[C@@H]4CCN1[C@H]24)Nc1cc(Cl)c(Cl)cc1NC3=NCc1ccccc1	9	9	74*	-2	-2	1
O=C(NCCc1ccc(O)cc1)c1ccc(Cl)cc1	.	-26	?	-1	2	98*
SMILES	Wnt bcat act	PfHsp90 set2	esBAF inh	N-glyco inh	Vif imaging	MITF TRPM1 HTS
COc1ccc(-c2nnc(SC(C)C(=O)Nc3cccc(Cl)c3)o2)cc1 (stereo unspecified)	39*	-4	40	-5	2	87*
CCc1ccc(C(=O)CN2C(=O)NC3(CCCCCC3)C2=O)cc1	13	4	64*	3	-5	75
CCCSc1nc2cc(S(=O)(=O)N3CCOCC3)ccc2n1CC	-2	-19	.	-2	.	4
O=C(COc1ccccc1[N+](=O)[O-])Nc1ccc2c(c1)OCO2	16	.	58*	-6	-3	61
O=C(NC1CCCCC1)c1ccc([N+](=O)[O-])cc1	-3	-8	74*	-2	23	18
COc1ccc2[nH]c3c(=O)n(CCc4ccccc4)cnc3c2c1	37*	-42	.	2	9	63
CCN1CCN(c2ncnc3c2cnn3-c2ccccc2)CC1	-2	5	21	-1	1	87*
COc1ccc(S(=O)(=O)NC2CC3CCC2C3)cc1Br (stereo unspecified)	-2	114*	-2	-2	-2	.
COc1ccccc1N(C)S(=O)(=O)c1ccc(C(=O)Nc2cc(F)ccc2C)cc1	-2	.	2	-1	-3	-9
O=C(NCCSc1ccccc1)c1cccnc1	.	3	58*	-2	-1	56
Cc1cccc(NC(=O)Nc2ccc(C)c(C)c2)n1	35*	5	48*	0	-7	32
O=C(Nc1nc(-c2ccccn2)cs1)c1ccc(Br)s1	.	126*	1	-4	-20	.
O=C(OCC(=O)N1CCCC1)c1ccccc1O	17	19	17	-1	8	45
O=C(NCc1ccccc1)c1ccc(Cl)c(S(=O)(=O)N2CCCC2)c1	0	21	-6	-3	-7	-3
O=C(Nc1cccc(Cl)c1)N1CCN(Cc2ccccc2)CC1	7	-21	74*	-2	17	?
CC(C)(C)S(=O)(=O)N1C[C@H]2CC/C=C\C/C(c3ccccc3)=C\2[C@@H]1CCO	-2	10	2	38*	.	0
O=C(c1ccc2nc(N3CCCCC3)sc2c1)N1CCN(c2ccccn2)CC1	-1	-50	16	1	2	.
O=C(C=Cc1ccco1)c1ccc2ccccc2c1	61*	-5	.	5	-1	58
O=C(NCCc1ccc(Cl)cc1)c1ccc(=O)[nH]c1	-2	-78	-4	0	-9	-9
COc1ccc2c(c1)CCc1sc(NC(=O)c3ccco3)nc1-2	.	3	23	2	3	58
Cn1cccc1/C=N/NC(=O)CNc1ccc2ccccc2c1	3	.	.	1	0	.
Cc1cc(C(=O)CSc2n[nH]c(N)n2)c(C)n1-c1cc(F)ccc1F	14	-17	51*	-3	.	36
Cc1ccc(S(=O)(=O)Nc2nc3cc(C)c(C)cc3[nH]2)cc1	1	11	.	-1	-1	-6
CCOC(=O)C1CCCN(C2CC(=O)N(c3cccc(C(F)(F)F)c3)C2=O)C1 (stereo unspecified)	-2	120*	0	2	-3	-11
COc1ccc(C(C#N)=Cc2ccc(NC(C)=O)cc2)cc1	-2	-15	21	-4	10	44
Cc1ccnc(NC(=O)CNC(=O)c2sc3ccccc3c2Cl)c1	12	-24	52*	-5	-3	85*
CC(SCc1ccccc1)C(=O)Nc1ccccc1-c1ccccc1 (stereo unspecified)	.	-10	.	0	1	-6
COc1cccc(/C=N/Nc2ccc([N+](=O)[O-])cn2)c1O	8	94*	-71	-21	15	-9
